Results on four compounds are retold here after PubChem BioAssay.

Molecules are shown by their SMILES. Records with an inconclusive call do not appear. Calls of active or inactive are those of the source.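 The calls were made as follows, unless noted: active = normalized viability below 100% at a tested concentration; inactive = the rest.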

Assay [1] can be described thus: growth inhibition of DIPG glioma cells, dose response, cell-based, SU-DIPG-XVII, MIPE5.0, CellTiter-Glo, qHTS (AID 1347060; cut-off not given, nearly all actives have AC50 up to about 26 µM;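 as to AC50: cells exposed to compound for 48 hours before viability readout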). The following applies: SU-DIPG-XVII viability, CellTiter-Glo ATP luminescence. (In general: Cellular ATP, detected with luciferase, serves as a proxy for viable cell number.)
Assay [2] is described as follows: growth inhibition of DIPG glioma cells, dose response, cell-based, JHH-DIPG-1, MIPE4.0, CellTiter-Glo, qHTS (AID 1347062; cut-off not given, nearly all actives have AC50 up to about 27 µM;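 as to AC50: cells exposed to compound for two days before readout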). As to conditions: JHH-DIPG-1 viability, CellTiter-Glo ATP luminescence.
The nature of assay [3]: growth inhibition of DIPG glioma cells, dose response, cell-based, SU-DIPG-XIII, MIPE5.0, CellTiter-Glo, qHTS (AID 1347064; cut-off not given, nearly all actives have AC50 up to about 23 µM;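 as to AC50: cells exposed to compound for 48 hours before the viability read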). The following applies: SU-DIPG-XIII viability, CellTiter-Glo ATP luminescence.
Assay [4] is described as follows: viability loss in pontine glioma line – cell-based, SU-DIPG-XXV, MIPE5.0, CellTiter-Glo, qHTS, dose response (AID 1347065; cut-off not given, nearly all actives have AC50 up to about 26 µM;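 also: cells exposed to compound for 48 hours before ATP readout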). As to conditions: CellTiter-Glo ATP luminescence.
Assay [5] in a line: JHH-DIPG-1 glioma cell viability, MIPE5.0 library, CellTiter-Glo luminescence, qHTS (AID 1347067; cut-off not given, nearly all actives have AC50 up to about 26 µM;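 also: cells exposed to compound for 48 hours before readout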). As to conditions: JHH-DIPG-1 glioma viability, CellTiter-Glo ATP luminescence.
The nature of assay [6]: ovarian cancer cell viability with rucaparib, profiling panel, oncology-focused library, rucaparib conditional (AID 1508598). The following applies: patient-derived ovarian cancer cells, CellTiter-Glo viability, 144 h, stronger effect = lower value.
The nature of assay [7]: SU-DIPG-VI glioma cell viability, MIPE4.0 library, CellTiter-Glo luminescence, qHTS (AID 1347066; cut-off not given, nearly all actives have AC50 up to about 30 µM;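 also: cells exposed to compound for 48 hours before readout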). As to conditions: CellTiter-Glo ATP luminescence.
Assay [8] in a line: SU-DIPG-XXV glioma cell viability, MIPE5.0 library, qHTS (AID 1347068; cut-off not given, nearly all actives have IC50 up to about 30 µM).
The nature of assay [9]: sensitizers of A549 cells to miR-34 induction, primary screen, imaging, A549 dox-inducible miR-34, nuclei and caspase counts (AID 1347080;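 active = compounds whose cell count with miR-34 switched on is under 0.7 times the count with it off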). As to conditions: A549 miR-34 inducible, Hoechst nuclei count, 48 h.
The nature of assay [10]: survival rescue of mitochondrial mutant cells in low glucose, primary screen, MELAS cybrids, Rieske KO mouse fibroblasts, CellTiter-Glo (AID 1508586;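 active = mean z-score across replicates of 1.96 or higher in either the MELAS or the Rieske mutant cell line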;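 also: z relative to plate mean and SD of compound and empty wells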).
[11] abbreviates: at 0.000305 µM, OCI-C5x cells, with rucaparib 10 µM, 100% = cells with rucaparib alone.
Where [12] appears, read: at 0.000305 µM, OCI-C5x cells, without rucaparib.
[13] abbreviates: at 0.000305 µM, OCI-P5x cells, with rucaparib 20 µM, 100% = cells with rucaparib alone.
Where [14] appears, read: at 0.000305 µM, OCI-P5x cells, without rucaparib.
[15] abbreviates: at 0.00122 µM, OCI-C5x cells, with rucaparib 10 µM, 100% = cells with rucaparib alone.
[16] abbreviates: at 0.00122 µM, OCI-C5x cells, without rucaparib.
[17] abbreviates: at 0.00122 µM, OCI-P5x cells, with rucaparib 20 µM, 100% = cells with rucaparib alone.
Where [18] appears, read: at 0.00122 µM, OCI-P5x cells, without rucaparib.
Where [19] appears, read: at 0.00488 µM, OCI-C5x cells, with rucaparib 10 µM, 100% = cells with rucaparib alone.
The mark [20] stands for this setting: at 0.00488 µM, OCI-C5x cells, without rucaparib.
The mark [21] stands for this setting: at 0.00488 µM, OCI-P5x cells, with rucaparib 20 µM, 100% = cells with rucaparib alone.
Setting [22] is: at 0.00488 µM, OCI-P5x cells, without rucaparib.
Setting [23] is: at 0.0195 µM, OCI-C5x cells, with rucaparib 10 µM, 100% = cells with rucaparib alone.
Setting [24] is: at 0.0195 µM, OCI-C5x cells, without rucaparib.
[25] abbreviates: at 0.0195 µM, OCI-P5x cells, with rucaparib 20 µM, 100% = cells with rucaparib alone.
Where [26] appears, read: at 0.0195 µM, OCI-P5x cells, without rucaparib.
The mark [27] stands for this setting: at 0.0781 µM, OCI-C5x cells, with rucaparib 10 µM, 100% = cells with rucaparib alone.
[28] abbreviates: at 0.0781 µM, OCI-C5x cells, without rucaparib.
The mark [29] stands for this setting: at 0.0781 µM, OCI-P5x cells, with rucaparib 20 µM, 100% = cells with rucaparib alone.
The mark [30] stands for this setting: at 0.0781 µM, OCI-P5x cells, without rucaparib.
[31] abbreviates: at 0.313 µM, OCI-C5x cells, with rucaparib 10 µM, 100% = cells with rucaparib alone.
Setting [32] is: at 0.313 µM, OCI-C5x cells, without rucaparib.
Setting [33] is: at 0.313 µM, OCI-P5x cells, with rucaparib 20 µM, 100% = cells with rucaparib alone.
[34] abbreviates: at 0.313 µM, OCI-P5x cells, without rucaparib.
Where [35] appears, read: at 1.25 µM, OCI-C5x cells, with rucaparib 10 µM, 100% = cells with rucaparib alone.
Setting [36] is: at 1.25 µM, OCI-C5x cells, without rucaparib.
Where [37] appears, read: at 1.25 µM, OCI-P5x cells, with rucaparib 20 µM, 100% = cells with rucaparib alone.
Where [38] appears, read: at 1.25 µM, OCI-P5x cells, without rucaparib.
The mark [39] stands for this setting: at 5 µM, OCI-C5x cells, with rucaparib 10 µM, 100% = cells with rucaparib alone.
[40] abbreviates: at 5 µM, OCI-C5x cells, without rucaparib.
Setting [41] is: at 5 µM, OCI-P5x cells, with rucaparib 20 µM, 100% = cells with rucaparib alone.
[42] abbreviates: at 5 µM, OCI-P5x cells, without rucaparib.

For orientation: AC50 means the concentration at which the activity in the assay is half-maximal. One may read the viability as a read-out of living cells in per cent, often relative to untreated cells. As to `CCC[C@H](Nc1nc(-c2ccc(NC(=O)NCC)c(OC)c2)ncc1C)c1cccnc1`, the AC50 in assay [1] is 132 nM (active); in assay [2], 14.8 nM (active); in assay [3], 186 nM (active); in assay [4], 118 nM (active); in assay [5], 132 nM (active). Also, the viability in assay [6] (setting [11]) is 92.2% (active); in assay [6] (setting [12]), 101% (inactive); in [6] (setting [13]), 107% (inactive); in assay [6] (setting [14]) it was 99.6% (active); in assay [6] (setting [15]), 104% (inactive); in assay [6] (setting [16]) it was 103% (inactive). Further, the viability is 103% (inactive) in [6] (setting [17]); 97.7% (active) in [6] (setting [18]); 104% (inactive) in assay [6] (setting [19]); 110% (inactive) in assay [6] (setting [20]); 100% (inactive) in [6] (setting [21]); 90.5% (active) in assay [6] (setting [22]). For the same compound, the viability in [6] (setting [23]) was 98.1% (active); in assay [6] (setting [24]) it was 30.6% (active); in assay [6] (setting [25]), 85.4% (active); in assay [6] (setting [26]) it was 15.9% (active); in assay [6] (setting [27]) it was 35.4% (active); in assay [6] (setting [28]) it was 23.5% (active). For the same compound, the viability is 51.3% (active) in assay [6] (setting [29]); 13% (active) in assay [6] (setting [30]); 39.7% (active) in assay [6] (setting [31]); 22.5% (active) in assay [6] (setting [32]); 44.4% (active) in [6] (setting [33]); 11% (active) in assay [6] (setting [34]). In addition, the viability is 38% (active) in assay [6] (setting [35]); 23.4% (active) in [6] (setting [36]); 41.8% (active) in assay [6] (setting [37]); 9.8% (active) in assay [6] (setting [38]); 39.3% (active) in [6] (setting [39]); 25.1% (active) in assay [6] (setting [40]). Moreover, the figures for the viability in assay [6] (setting [41]) and in assay [6] (setting [42]) were 50.6% (active) and 10.1% (active), respectively.

On to `O=C(Nc1ccccc1)Nc1ccc(-c2ccc(C(=O)[C@@H]3CCC[C@H]3C(=O)O)cc2)cc1`, for which the outcome in assay [1], in assay [2], in [4], in assay [7], in assay [5] and in assay [8] was inactive.

In the case of `Cc1ccc(S(=O)(=O)Nc2nc3ccccc3nc2Nc2ccc3nsnc3c2)cc1`, the result in assay [1], in assay [3], in assay [5] and in [8] was inactive. For the same compound, the AC50 in assay [2] was 512 nM (active). Further, the fold change was 0.883 (inactive) in assay [9] (stronger effect = lower value, cell number ratio, induced over uninduced) and 1.38 in assay [9] (measured here: relative caspase fold change +Dox/-Dox). The cell count was 3480 in assay [9] (measured here: total cells with miR-34 induction, stronger effect = lower value) and 3940 in assay [9] (measured here: total cells without miR-34 induction). For the same compound, the z-score in assay [10] (MELAS cybrid survival, CellTiter-Glo 48 h, stronger effect = higher value) was -0.561 (inactive); in [10] (Rieske KO mouse fibroblast survival, CellTiter-Glo 72 h) it was 0.136. Further, the viability in assay [6] (setting [11]) is 107% (inactive); in assay [6] (setting [12]), 120% (inactive); in assay [6] (setting [13]), 124% (inactive); in assay [6] (setting [14]), 116% (inactive); in [6] (setting [15]), 122% (inactive); in [6] (setting [16]) it was 132% (inactive). Also, the viability in assay [6] (setting [17]) is 131% (inactive); in assay [6] (setting [18]), 117% (inactive); in [6] (setting [19]), 112% (inactive); in [6] (setting [20]) it was 130% (inactive); in assay [6] (setting [21]) it was 125% (inactive); in assay [6] (setting [22]), 115% (inactive). For the same compound, the viability in [6] (setting [23]) was 123% (inactive); in [6] (setting [24]) it was 132% (inactive); in assay [6] (setting [25]) it was 120% (inactive); in assay [6] (setting [26]), 108% (inactive); in assay [6] (setting [27]) it was 122% (inactive); in assay [6] (setting [28]), 124% (inactive). The viability is 125% (inactive) in assay [6] (setting [29]); 110% (inactive) in [6] (setting [30]); 112% (inactive) in assay [6] (setting [31]); 74.9% (active) in assay [6] (setting [32]); 117% (inactive) in assay [6] (setting [33]); 106% (inactive) in [6] (setting [34]). The viability in [6] (setting [35]) was 115% (inactive); in [6] (setting [36]), 121% (inactive); in [6] (setting [37]) it was 110% (inactive); in assay [6] (setting [38]), 105% (inactive); in assay [6] (setting [39]) it was 107% (inactive); in assay [6] (setting [40]), 117% (inactive). Further, the viability in assay [6] (setting [41]) was 95.1% (active); in assay [6] (setting [42]), 102% (inactive).

Consider `N#Cc1cc(NC(=O)Nc2nnc(-c3ccncc3)s2)ccc1-c1cn[nH]c1`, for which the AC50 in [1] is 372 nM (active). In addition, the outcome in assay [2], in assay [3], in assay [4], in assay [7] and in assay [8] was inactive.
